Measurements taken from PubChem BioAssay (Tox21).
Results filed as inconclusive are left out. The source made the active and inactive calls. Unless noted, calls follow the shape of the dose curve; as a rule, active = well fitted curve in the direction sought with a large enough effect in the repeat runs; inconclusive = weak or mixed curves; inactive = no such curve, though single readings can be large; an effect the other way counts as inactive or inconclusive.

Columns and labels:
[1] = qHTS assay to identify small molecule antagonists of the sonic hedgehog signaling (Shh) pathway (AID 1259369; calls by dose curve; also: nearly all actives have a fitted effect of over 45% in size)
Procedure, shortened: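 Conditioned medium drives Shh signalling in 3T3Gli1-Luc cells; compounds in DMSO co-applied, 24hr at 37 C, then luciferase luminescence.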

[2] = molecular target: Estrogen receptor beta (Homo sapiens) (UniProt Q92731); assay: qHTS assay to identify small molecule agonists of the estrogen receptor beta (ER-beta) signaling pathway (AID 1259377; active = well fitted activation curve with a large enough effect in the signal ratio in the repeat runs, not every such curve was filed as active; the % refers to the signal ratio)
Sequence of Estrogen receptor beta (Homo sapiens) (Q92731 whole entry, looked up): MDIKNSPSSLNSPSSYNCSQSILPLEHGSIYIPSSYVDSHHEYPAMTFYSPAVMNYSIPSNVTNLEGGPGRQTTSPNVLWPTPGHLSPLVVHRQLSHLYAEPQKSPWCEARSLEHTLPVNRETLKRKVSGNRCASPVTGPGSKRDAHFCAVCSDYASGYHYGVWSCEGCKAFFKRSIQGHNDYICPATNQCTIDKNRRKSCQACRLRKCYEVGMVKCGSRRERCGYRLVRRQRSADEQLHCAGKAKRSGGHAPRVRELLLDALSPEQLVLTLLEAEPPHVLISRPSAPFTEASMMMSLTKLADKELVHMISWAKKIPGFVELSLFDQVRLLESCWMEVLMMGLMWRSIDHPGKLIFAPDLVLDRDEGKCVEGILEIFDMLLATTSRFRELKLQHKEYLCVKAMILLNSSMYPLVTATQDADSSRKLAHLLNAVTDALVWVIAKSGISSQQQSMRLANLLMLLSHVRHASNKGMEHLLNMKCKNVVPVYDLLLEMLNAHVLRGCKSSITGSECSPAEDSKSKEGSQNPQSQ
Procedure, shortened: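 qHTS in ER-beta-UAS-bla HEK293T cells: 6 hr settling, then 16 hr compound at 37C, then LiveBLAzer substrate 2 h at RT before fluorescence reading.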

[3] = molecular target: Estrogen receptor beta (Homo sapiens) (UniProt Q92731); assay: qHTS assay to identify small molecule antagonists of the estrogen receptor beta (ER-beta) signaling pathway (AID 1259378; active = well fitted inhibition curve with a large enough effect in the signal ratio in the repeat runs, not every such curve was filed as active; the % refers to the signal ratio)
Procedure, shortened: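 ER-beta-UAS-bla HEK293T cells in 2% charcoal-stripped FBS medium treated with compound plus 1nM final 17-beta-estradiol for 16 hr at 37C. Beta-lactamase reporter read by FRET substrate fluorescence after 2 hours at room temperature.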

[4] = qHTS assay to identify small molecule agonists of the estrogen receptor beta (ER-beta) signaling pathway - cell viability counter screen (AID 1259380); also: nearly all actives have a fitted effect of over 30% in size
Procedure, shortened: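 Cells used were ER-beta-UAS-bla HEK293T in medium with 2% charcoal-stripped FBS. They were treated for 16 hr at 37C. Viability came from CellTiter-Glo luminescence.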

[5] = qHTS assay to identify small molecule antagonists of the estrogen receptor beta (ER-beta) signaling pathway - cell viability counter screen (AID 1259382); also: series mostly up to about 92 µM; nearly all actives have a fitted effect of over 55% in size
Procedure, shortened: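 Agonist-stimulated (1nM E2) ER-beta-UAS-bla HEK293T cells are incubated with library compounds for 16 hr at 37C. Cell viability is then assessed in the reporter-assay wells by adding CellTiter-Glo and reading luminescence after 30 min.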

[6] = molecular target: Estrogen receptor (Homo sapiens) (UniProt P03372); assay: qHTS assay to identify small molecule agonists of the estrogen receptor alpha (ER-alpha) signaling pathway in the presence of an antagonist (AID 1259383; calls by dose curve; also: top concentration of the series differs between compounds; nearly all actives have a fitted effect of over 15% in size)
Sequence of Estrogen receptor (Homo sapiens) (P03372 whole entry, looked up): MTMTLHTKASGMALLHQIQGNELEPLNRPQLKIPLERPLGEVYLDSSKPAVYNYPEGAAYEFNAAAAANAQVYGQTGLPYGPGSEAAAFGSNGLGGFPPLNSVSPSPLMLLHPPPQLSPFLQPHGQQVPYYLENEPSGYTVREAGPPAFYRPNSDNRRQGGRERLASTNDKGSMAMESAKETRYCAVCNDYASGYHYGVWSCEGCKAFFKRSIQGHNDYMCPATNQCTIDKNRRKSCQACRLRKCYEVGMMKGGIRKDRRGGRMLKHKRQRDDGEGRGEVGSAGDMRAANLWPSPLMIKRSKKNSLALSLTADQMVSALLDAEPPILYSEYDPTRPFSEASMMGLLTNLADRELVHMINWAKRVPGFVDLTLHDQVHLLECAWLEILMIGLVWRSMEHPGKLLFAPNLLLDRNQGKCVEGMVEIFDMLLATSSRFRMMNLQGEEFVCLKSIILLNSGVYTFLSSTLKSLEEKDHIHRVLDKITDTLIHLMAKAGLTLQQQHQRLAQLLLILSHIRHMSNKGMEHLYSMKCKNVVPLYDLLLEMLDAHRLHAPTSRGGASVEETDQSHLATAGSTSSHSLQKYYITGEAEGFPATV
Procedure, shortened: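 Using VM7Luc4E2 cells seeded 24hr before treatment, antagonist ICI-182,780 (10.0nM final) was added, followed by compounds at 15 concentrations. Plates incubated 22hr; ONE-Glo luminescence quantified reporter activity.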

[7] = qHTS assay to identify small molecule agonists or antagonists of the thyroid stimulating hormone receptor (TSHR) signaling pathway - wild type cell line counter screen (AID 1259384; calls by dose curve)
Procedure, shortened: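 Wild-type Hek293 cells, 800/well, 18 h at 37C, then compound with Ro20-1724 for 30 min RT. cAMP by HTRF (cAMP-d2/anti-cAMP cryptate), 1 h RT, fluorescence read. 15 concentrations, triplicates.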

[8] = molecular target: Thyrotropin receptor (Homo sapiens) (UniProt P16473); assay: qHTS assay to identify small molecule antagonists of the thyroid stimulating hormone receptor (TSHR) signaling pathway (AID 1259385; calls by dose curve; also: nearly all actives have a fitted effect of over 20% in size)
Sequence of Thyrotropin receptor (Homo sapiens) (P16473 whole entry, looked up): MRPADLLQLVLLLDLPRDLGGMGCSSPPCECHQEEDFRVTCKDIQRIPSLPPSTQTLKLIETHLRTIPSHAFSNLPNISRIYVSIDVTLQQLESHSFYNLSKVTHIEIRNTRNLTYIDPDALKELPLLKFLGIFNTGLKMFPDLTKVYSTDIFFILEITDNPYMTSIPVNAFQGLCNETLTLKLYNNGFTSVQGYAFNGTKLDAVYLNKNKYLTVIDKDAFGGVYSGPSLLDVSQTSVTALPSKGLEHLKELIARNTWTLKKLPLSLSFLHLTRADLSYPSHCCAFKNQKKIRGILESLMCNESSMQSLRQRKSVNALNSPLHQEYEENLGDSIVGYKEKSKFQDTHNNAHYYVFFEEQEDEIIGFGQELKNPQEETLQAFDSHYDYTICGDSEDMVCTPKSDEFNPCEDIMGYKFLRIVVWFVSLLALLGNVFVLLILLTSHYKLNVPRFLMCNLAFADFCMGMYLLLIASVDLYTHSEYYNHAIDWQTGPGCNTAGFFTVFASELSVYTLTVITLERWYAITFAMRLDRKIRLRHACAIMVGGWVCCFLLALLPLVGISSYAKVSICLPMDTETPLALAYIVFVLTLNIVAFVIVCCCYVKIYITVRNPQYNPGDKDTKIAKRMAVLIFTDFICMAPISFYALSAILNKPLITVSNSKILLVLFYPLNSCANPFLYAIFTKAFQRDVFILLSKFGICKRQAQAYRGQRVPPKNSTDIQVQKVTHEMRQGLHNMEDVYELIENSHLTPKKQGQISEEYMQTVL
Procedure, shortened: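 TSHR-HEK293 cells (800/well) plated 18 h, then compounds with Ro20-1724 and TSH at 1.5 ng/mL final, 30 min at room temperature. cAMP quantified by HTRF (cAMP-d2/anti-cAMP-cryptate, 1 h); 15 concentrations in triplicate.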

[9] = qHTS assay to identify small molecule agonists of the estrogen receptor alpha (ER-alpha) signaling pathway in the presence of an antagonist - cell viability counter screen (AID 1259386);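 also: series mostly up to about 92 µM; cells exposed to compounds for 22 h at 37 °C before the viability read; nearly all actives have a fitted effect of over 30% in size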
Procedure, shortened: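 ICI-182,780 at 10.0nM final accompanies the compound titration (15 concentrations, 22hr, 37C) on VM7Luc4E2 cells. The CellTiter-Fluor fluorescence readout runs in the same wells as the luciferase assay.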

[10] = molecular target: Progesterone receptor (Homo sapiens) (UniProt P06401); assay: qHTS assay to identify small molecule antagonists of the progesterone receptor (PR) signaling pathway (AID 1346795; active = well fitted inhibition curve with a large enough effect in the signal ratio in the repeat runs, not every such curve was filed as active; the % refers to the signal ratio)
Sequence of Progesterone receptor (Homo sapiens) (P06401 whole entry, looked up): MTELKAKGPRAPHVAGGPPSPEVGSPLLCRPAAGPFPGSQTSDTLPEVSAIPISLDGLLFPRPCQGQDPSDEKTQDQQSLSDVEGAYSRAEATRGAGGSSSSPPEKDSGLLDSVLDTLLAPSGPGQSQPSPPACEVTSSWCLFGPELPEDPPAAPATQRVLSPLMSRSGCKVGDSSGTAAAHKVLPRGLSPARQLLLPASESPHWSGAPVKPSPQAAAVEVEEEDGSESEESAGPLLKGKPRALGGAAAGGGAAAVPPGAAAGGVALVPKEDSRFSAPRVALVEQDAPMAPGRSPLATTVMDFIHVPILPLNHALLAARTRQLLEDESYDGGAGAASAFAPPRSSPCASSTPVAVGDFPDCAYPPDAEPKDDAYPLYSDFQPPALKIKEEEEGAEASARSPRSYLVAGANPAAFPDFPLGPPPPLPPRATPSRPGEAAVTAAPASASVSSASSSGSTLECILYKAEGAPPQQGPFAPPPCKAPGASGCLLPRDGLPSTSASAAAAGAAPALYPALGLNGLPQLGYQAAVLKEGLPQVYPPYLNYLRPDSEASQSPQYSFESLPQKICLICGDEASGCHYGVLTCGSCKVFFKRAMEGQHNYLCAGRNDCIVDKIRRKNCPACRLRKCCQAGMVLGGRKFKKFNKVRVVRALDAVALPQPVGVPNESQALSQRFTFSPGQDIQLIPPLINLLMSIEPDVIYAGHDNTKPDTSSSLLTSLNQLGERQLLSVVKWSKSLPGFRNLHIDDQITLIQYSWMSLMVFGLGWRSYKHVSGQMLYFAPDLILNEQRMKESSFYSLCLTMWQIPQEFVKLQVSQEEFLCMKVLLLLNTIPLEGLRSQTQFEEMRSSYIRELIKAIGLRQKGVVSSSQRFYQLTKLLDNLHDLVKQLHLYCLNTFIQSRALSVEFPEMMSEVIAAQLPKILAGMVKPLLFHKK
Procedure, shortened: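 Fluorescence intensity measured 2 hr after adding beta-lactamase FRET substrate to PR-UAS-bla HEK293T cells that had been co-treated 16 hr with compound and 1 nM R5020 (final concentration) in 2% charcoal-stripped FBS.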

[11] = qHTS assay to identify small molecule antagonists of the progesterone receptor (PR) signaling pathway - cell viability counter screen (AID 1346798); also: series mostly up to about 92 µM; nearly all actives have a fitted effect of over 50% in size
Procedure, shortened: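 CellTiter-Glo luminescence; PR-UAS-bla HEK293T, 3,000 cells/well; compound + R5020, 16 hr, 37C/5% CO2; 30 min RT before read.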

[12] = qHTS assay to identify small molecule agonists of the progesterone receptor (PR) signaling pathway - cell viability counter screen (AID 1346799; calls by dose curve; also: nearly all actives have a fitted effect of over 45% in size)
Procedure, shortened: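 In parallel with the beta-lactamase readout, cytotoxicity toward PR-UAS-bla HEK293T cells was measured by CellTiter-Glo luminescence following 16 hr compound incubation in 2% charcoal-stripped FBS medium.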

[13] = qHTS assay to identify small molecule agonists of the TGF-beta/Smad signaling pathway - cell viability counter screen (AID 1346829); also: top concentration of the series differs between compounds; nearly all actives have a fitted effect of over 45% in size
Procedure, shortened: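 Here the cytotoxicity of library compounds is measured in SBE-bla HEK 293T cells treated for 5 hr, using CellTiter-Glo added to wells already read for the beta-lactamase reporter.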

[14] = qHTS assay to identify small molecule agonists of the TGF-beta/Smad signaling pathway (AID 1346859; active = well fitted activation curve with a large enough effect in the signal ratio in the repeat runs, not every such curve was filed as active; the % refers to the signal ratio; also: series mostly up to about 77 µM)
Procedure, shortened: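 After overnight seeding, SBE-bla HEK 293T cells are dosed with compounds in DMSO and kept 5 hr at 37 C, 5% CO2. LiveBLAzer-type FRET substrate is then applied for 2 hr at room temperature.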

[15] = molecular target: Thyrotropin-releasing hormone receptor (Homo sapiens) (UniProt P34981); assay: qHTS assay to identify small molecule antagonists of the thyrotropin-releasing hormone receptor (TRHR) signaling pathway (AID 1346877; active = well fitted inhibition curve with a large enough effect in the repeat runs, not every such curve was filed as active; also: series mostly up to about 51 µM)
Sequence of Thyrotropin-releasing hormone receptor (Homo sapiens) (P34981 whole entry, looked up): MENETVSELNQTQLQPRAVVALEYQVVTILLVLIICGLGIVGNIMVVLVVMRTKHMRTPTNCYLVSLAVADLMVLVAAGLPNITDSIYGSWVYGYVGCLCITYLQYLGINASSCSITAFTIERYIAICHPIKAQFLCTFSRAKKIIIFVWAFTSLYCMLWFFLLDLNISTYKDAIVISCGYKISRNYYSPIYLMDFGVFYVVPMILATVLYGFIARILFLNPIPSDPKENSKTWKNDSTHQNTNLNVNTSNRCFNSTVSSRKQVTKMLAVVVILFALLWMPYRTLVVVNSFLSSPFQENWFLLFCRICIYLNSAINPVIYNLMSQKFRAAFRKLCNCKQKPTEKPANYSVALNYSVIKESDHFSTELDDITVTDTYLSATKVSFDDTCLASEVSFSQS
Procedure, shortened: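 Screening used HEK293 cells engineered with TRHR, with a brief 5 min room-temperature compound exposure preceding addition of TRH to 1 nM. The read-out was kinetic calcium-dye fluorescence, concentration-response from 15 doses in triplicate.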

[16] = molecular target: Thyrotropin-releasing hormone receptor (Homo sapiens) (UniProt P34981); assay: qHTS assay to identify small molecule agonists of the thyrotropin-releasing hormone receptor (TRHR) signaling pathway (AID 1346891; calls by dose curve;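 also: HEK293 cells expressing TRHR with calcium dye readout; series mostly up to about 58 µM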)
Procedure, shortened: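 Compounds were tested as agonists at 15 concentrations, in triplicate, on TRHR-Hek293 cells; calcium-sensitive dye fluorescence was recorded for 3 min following addition.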

[17] = qHTS assay to identify small molecule agonists of the androgen receptor (AR) signaling pathway in the presence of an antagonist - cell viability counter screen (AID 1259379);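 also: MDA-kb2 human breast cancer cells carrying an MMTV luciferase reporter; series mostly up to about 92 µM; nearly all actives have a fitted effect of over 25% in size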
Procedure, shortened: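 A CellTiter-Fluor read-out measured viability of MDA-kb2 reporter cells (MMTV promoter with AR and GR response elements). Treatment: nilutamide 3.0uM final with compounds at 15 concentrations, 16 hr, 37C, 0% CO2.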

[18] = qHTS assay to identify small molecule antagonists of the TGF-beta/Smad signaling pathway - cell viability counter screen (AID 1346824); also: nearly all actives have a fitted effect of over 50% in size
Procedure, shortened: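 SBE-bla HEK 293T cells, incubated overnight, then compound plus 0.25 ng/mL TGF-beta1 (stock added) for 5 hr at 37 C. Viability was read in the same wells by CellTiter-Glo luminescence after 30 min at room temperature.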

[19] = molecular target: Progesterone receptor (Homo sapiens) (UniProt P06401); assay: qHTS assay to identify small molecule agonists of the progesterone receptor (PR) signaling pathway (AID 1346784; calls by dose curve; also: nearly all actives have a fitted effect of over 30% in size)
Procedure, shortened: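 Fluorescence from LiveBLAzer B/G FRET substrate cleavage (2 hr, RT) reported PR activation in PR-UAS-bla HEK 293T cells treated 16 hr at 37C/5% CO2 with compounds; medium contained 2% charcoal-stripped FBS.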

[20] = molecular target: Androgen receptor (Homo sapiens) (UniProt P10275); assay: qHTS assay to identify small molecule agonists of the androgen receptor (AR) signaling pathway in the presence of an antagonist (AID 1259381; calls by dose curve; also: nearly all actives have a fitted effect of over 15% in size)
Sequence of Androgen receptor (Homo sapiens) (P10275 whole entry, looked up): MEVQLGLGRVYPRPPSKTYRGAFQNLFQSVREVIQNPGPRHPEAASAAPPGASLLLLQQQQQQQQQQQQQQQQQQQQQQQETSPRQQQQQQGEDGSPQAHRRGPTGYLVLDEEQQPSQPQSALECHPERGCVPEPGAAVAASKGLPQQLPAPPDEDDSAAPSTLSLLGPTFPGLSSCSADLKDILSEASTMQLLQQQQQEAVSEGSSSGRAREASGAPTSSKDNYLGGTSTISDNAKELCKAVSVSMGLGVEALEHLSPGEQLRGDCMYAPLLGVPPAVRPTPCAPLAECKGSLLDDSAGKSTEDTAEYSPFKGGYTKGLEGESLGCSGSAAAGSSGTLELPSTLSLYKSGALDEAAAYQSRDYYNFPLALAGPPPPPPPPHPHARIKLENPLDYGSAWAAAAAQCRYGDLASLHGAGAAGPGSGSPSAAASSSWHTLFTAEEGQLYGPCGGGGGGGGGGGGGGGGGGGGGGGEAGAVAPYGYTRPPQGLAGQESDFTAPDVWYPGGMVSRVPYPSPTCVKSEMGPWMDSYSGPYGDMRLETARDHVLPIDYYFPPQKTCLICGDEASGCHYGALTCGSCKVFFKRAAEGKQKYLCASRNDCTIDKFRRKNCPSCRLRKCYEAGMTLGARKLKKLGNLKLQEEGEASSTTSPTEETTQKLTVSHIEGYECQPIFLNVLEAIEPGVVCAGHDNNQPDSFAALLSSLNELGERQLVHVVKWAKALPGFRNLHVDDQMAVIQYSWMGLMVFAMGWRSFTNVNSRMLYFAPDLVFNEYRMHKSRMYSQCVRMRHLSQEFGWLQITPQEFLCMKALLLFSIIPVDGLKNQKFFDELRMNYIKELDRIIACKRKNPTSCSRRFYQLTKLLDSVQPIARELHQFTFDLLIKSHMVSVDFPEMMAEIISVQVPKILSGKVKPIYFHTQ
Procedure, shortened: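 Using human MDA-kb2 cells with an MMTV promoter–luciferase construct (AR and GR response elements), agonist activity is scored under 3.0uM nilutamide (final) co-treatment; 16hr incubation, 37C, luminescence readout via ONE-Glo.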

Measured: Potency

Clc1cc(Cl)cc(Cl)c1
not listed: [17] | [18] | [19] | [20]
inactive: all other assays above

CCCCN(CCC(=O)OCC)C(C)=O
not listed: [4] | [6] | [10] | [13] | [19] | [20]
inactive: all other assays above

O=CN(CCO)CCO
not listed: [6] | [19] | [20]
inactive: all other assays above

CC(COc1ccccc1)NN (centres undefined)
not listed: [4] | [15] | [16] | [18] | [20]
inactive: all other assays above

O=C1NC(=O)C2CC=CCC12 (centres undefined)
not listed: [6] | [8] | [10] | [11] | [13] | [15] | [20]
inactive: all other assays above

O=C(O)Cc1csc(-c2ccc(Cl)cc2)n1
not listed: [6] | [8] | [10] | [14] | [15] | [16] | [19] | [20]
inactive: all other assays above

CCCCOCCOC(=O)COc1cc(Cl)c(Cl)cc1Cl
not listed: [6] | [8] | [18] | [20]
inactive: all other assays above

FB(F)F
not listed: [2] | [3] | [15] | [16] | [20]
inactive: all other assays above

CO/N=C(\C(=O)N[C@@H]1C(=O)N2C(C(=O)O)=C(CSc3nc(=O)c(O)nn3C)CS[C@H]12)c1csc(N)n1
not listed: [2] | [3] | [10] | [11] | [19] | [20]
inactive: all other assays above

COc1cc(C(=O)NCc2ccc(OCCN(C)C)cc2)cc(OC)c1OC
not listed: [2] | [3] | [11] | [20]
inactive: all other assays above

CCCC[N+](C)(CCCC)CCCC
not listed: [3] | [10] | [15] | [16] | [20]
inactive: all other assays above

CCC(C)(CN(C)C)OC(=O)c1ccccc1 (centres undefined)
inactive: [1] | [2] | [3] | [4] | [5] | [9] | [19] | [10] | [11] | [12] | [14]

CO[Si](C)(OC)c1ccccc1
not listed: [2] | [3] | [10] | [16] | [19] | [20]
inactive: all other assays above

CCN1C=CN(C)C1C (centres undefined)
not listed: [2] | [3] | [15] | [20]
inactive: all other assays above

CC(=O)N[C@H]1[C@H]([C@H](O)[C@H](O)CO)OC(C(=O)O)=C[C@@H]1N=C(N)N
not listed: [2] | [3] | [15] | [16] | [18]
inactive: all other assays above
